Compound activity from PubChem.
The list is not random: actives were taken first. Their share in the collection is about 0.56%.
Arbovirus anti: antivirals against arbovirus infection; arbovirus infection cell-based antiviral screen; inhibition, % at 10 µM; 200,000 compounds, 0.37% hits; in the data active = inhibition above about 30%
Bim-Bcl-W: inhibitors of Bim-Bcl-W interaction, human | Q92843 | bead-based flow cytometry, Bim peptide-Bcl-W binding | inhibition, % at 10 µM | 190,000 compounds, 0.02% hits;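 note: higher means less fluorescent Bim peptide bound to Bcl-W beads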
Bcl-2 Bim block: disrupts Bim peptide binding to human Bcl-2; AID 950; 190,000 compounds, 0.06% hits; inhibition, % at 10 µM; Bead-based flow cytometry, Bim peptide-Bcl-2 binding; in the data active = inhibition above about 40%
Bim-Bcl-XL: inhibitors of Bim-Bcl-XL interaction, human; Q07817; Bim peptide-Bcl-XL binding, bead flow cytometry, fluorescence; inhibition, % at 10 µM; 190,000 compounds, 0.04% hits
Target sequence (Q07817 whole entry, looked up): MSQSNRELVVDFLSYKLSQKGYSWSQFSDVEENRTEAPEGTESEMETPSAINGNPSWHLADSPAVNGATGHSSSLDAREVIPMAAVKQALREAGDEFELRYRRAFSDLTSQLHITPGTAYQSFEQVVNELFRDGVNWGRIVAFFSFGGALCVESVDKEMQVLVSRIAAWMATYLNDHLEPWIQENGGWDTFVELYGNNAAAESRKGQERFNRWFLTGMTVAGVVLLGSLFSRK
Bcl-B Bim block: inhibitors of Bim-Bcl-B interaction, human; inhibition, % at 10 µM; 190,000 compounds, 0.073% hits; bead-based flow cytometry, Bim peptide-Bcl-B binding; Q9HD36
Target sequence (Q9HD36 whole entry, looked up): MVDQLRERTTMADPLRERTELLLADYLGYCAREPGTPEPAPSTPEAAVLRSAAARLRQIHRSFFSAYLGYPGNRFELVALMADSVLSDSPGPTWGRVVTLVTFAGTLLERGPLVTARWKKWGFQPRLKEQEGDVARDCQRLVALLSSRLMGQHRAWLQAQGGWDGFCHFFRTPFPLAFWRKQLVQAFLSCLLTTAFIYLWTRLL
Bfl-1 Bim block: human Bim-Bfl-1 interaction inhibition | inhibition, % at 10 µM | Bead-based flow cytometry, Bim-Bfl-1 binding inhibition | 190,000 compounds, 0.12% hits
A number is an active result; i = inactive; nt = not tested or not shown. Cut-off read from the data, not from the text of the source, unless noted: active = inhibition above about 40%.

SMILES | Arbovirus anti | Bim-Bcl-W | Bcl-2 Bim block | Bim-Bcl-XL | Bcl-B Bim block | Bfl-1 Bim block
O=C(Cn1cnc2ccccc21)Nc1ccc(SC(F)F)cc1 | i | i | i | i | i | i
O=c1[nH]c(=O)n(C(c2ccccc2)c2ccccc2)cc1Br | 32 | i | i | i | i | i
Cc1ccc(S(=O)(=O)N2CCCCC2)cc1NC(=O)COC(=O)Cc1ccc(Cl)cc1 | i | i | i | i | i | i
Cn1c(N)c(C(=O)COC(=O)c2ccc3c(c2)C(=O)N(c2ccc(Cl)cc2)C3=O)c(=O)n(C)c1=O | i | i | i | i | i | i
OCC1CCCN(C2CCN(Cc3nc(Cc4cccc(C(F)(F)F)c4)no3)CC2)C1 (configuration not stated) | i | i | i | i | i | i
Cc1cccc(S(=O)(=O)Nc2nc3ccccc3nc2NCc2ccco2)c1 | 33 | i | i | i | i | i
Oc1cc2c(cc1C(c1ccc(Cl)c(Cl)c1)N1CCCC1)OCO2 (configuration not stated) | i | i | i | i | i | i
N#Cc1cc(-c2ccccc2)nn1-c1ccccc1 | i | i | i | i | i | 57
OCC1(CCOc2ccccc2)CCN(Cc2nc3ccc(F)cc3[nH]2)CC1 | 55 | i | i | i | i | i
COc1cc2[nH]c(=S)nc(NC3CCCCCC3)c2cc1OC | i | i | i | i | i | i
CC(=O)Nc1ccc(/C(C)=N/NC(=O)c2ccncc2)cc1 | i | i | i | i | i | i
Cc1nc(-c2ccc(NC(=O)c3ccccc3Br)cc2)cs1 | i | i | i | i | i | i
O=C(CCl)Nc1cccc2ncccc12 | i | i | i | i | 57 | i
N#Cc1c(-c2ccccc2)nc(SCC(=O)N(c2ccccc2)c2ccccc2)[nH]c1=O | 33 | i | i | i | i | i
CC(C)=C1C(=O)NN(c2ccc(C)c(Cl)c2)C1=O | i | 48 | i | 50 | 56 | 43
O=C(O)c1cccc(N/N=C/c2ccc(F)c(F)c2)c1 | i | i | i | i | i | i
CCN1/C(=C/c2ccc3cc(C)ccc3[n+]2CC)Sc2cc(C)c(C)cc21 | i | i | 40 | i | i | i
Cc1ccc(C(=O)Oc2ccc([N+](=O)[O-])cc2)cc1S(=O)(=O)N1CCCCCC1 | i | i | i | i | i | i
O=[N+]([O-])c1ccc(C2Oc3ccccc3C3CC(c4ccccc4)=NN32)s1 (configuration not stated) | i | i | i | i | i | i
CCCCCCc1cc2cc(C(=O)Nc3ccccc3)c(=O)oc2cc1O | i | i | 45 | i | 50 | i
O=C(c1cccnc1)N1CCC(Oc2ccc(C(=O)N3CCCC(O)C3)cc2)CC1 (configuration not stated) | i | i | i | i | i | i
NC(=O)Cn1nc([N+](=O)[O-])nc1Oc1ccccc1C(=O)N1CCOCC1 | i | i | i | i | i | i
COC(CNC(=O)c1cc(-c2ccncc2)nc2ccc(S(=O)(=O)N3CCOCC3)cc12)OC | i | i | i | i | i | i
CCOC(=O)Cc1nnc(NC(=O)c2ccccc2OCC)s1 | 78 | i | i | i | i | i
CNc1nc2ccccc2n1/N=C/c1cccc(OC)c1OC | i | i | 92 | i | nt | nt
SMILES | Arbovirus anti | Bim-Bcl-W | Bcl-2 Bim block | Bim-Bcl-XL | Bcl-B Bim block | Bfl-1 Bim block
CC1(C)CC(CCC(=O)NC(=S)Nc2ccccc2Cl)C(=O)O1 (configuration not stated) | i | i | i | i | i | i
Cc1c(N2C(=O)c3ccc4c5c(ccc(c35)C2=O)CC4)c(=O)n(-c2ccccc2)n1C | i | i | i | i | 58 | i
Cc1ccc(S(=O)(=O)N2CCCCC2)cc1NC(=O)COC(=O)c1ccccc1F | i | i | 78 | i | 74 | 48
O=C(O)C1CC=CCC1C(=O)NCCCCc1ccccc1 (configuration not stated) | i | i | i | i | i | i
Cc1ccc(C)n1-c1ccc(N2CCOCC2)cc1 | i | i | i | i | 40 | i
COc1ccc(NC(=S)N2CCOCC2)c(OC)c1 | i | i | i | i | i | i
CCOc1ccc(S(=O)(=O)N(C)c2ccc(OCC(=O)NCc3ccc(C(=O)OC)cc3)cc2)cc1 | i | i | i | i | i | i
N#Cc1c(-c2ccccc2)nc(SCC(=O)Nc2nnc(C(F)(F)F)s2)[nH]c1=O | 73 | i | i | i | i | i
COc1ccc2[nH]c(=O)c(CN(CCCN(C)C)C(=O)Nc3ccc(F)cc3)cc2c1 | 30 | i | i | i | i | i
CCN(CC)c1ccc(Nc2nc(N3CCOCC3)c3ccccc3n2)cc1 | i | i | i | i | i | 54
CCCCCn1c(=O)c(-c2nc3ccccc3[nH]2)c(O)c2ccccc21 | i | i | i | i | i | i
COCc1cc(C)[nH]c(=O)c1C(=O)NC12CC3CC(CC(C3)C1)C2 | i | i | i | i | i | i
N#CCSc1nc(N)c(C#N)c(C2CCCCC2)c1C#N | 34 | i | i | i | i | i
CCC(=O)Nc1cc(C)c(OC)c(C)c1 | i | i | i | i | i | i
Cc1c(N2C(=O)c3ccc(Br)cc3C2=O)c(=O)n(-c2ccccc2)n1C | i | i | i | i | i | i
C/C(=N\NC(=O)c1c(Cl)c(C)nn1C)c1ccc(NC(=O)c2ccncc2)cc1 | 41 | i | i | i | i | i
O=C(CNC(=S)N(CCCN1CCOCC1)Cc1cccs1)NC1CCCC1 | i | i | i | i | i | i
CCN1/C(=C/c2ccc3cc(C)ccc3[n+]2CC)Sc2ccccc21 | i | i | i | i | i | i
N#Cc1c(N)nc(SCC(=O)NC2CCCCC2)c(C#N)c1-c1ccc(Cl)cc1 | i | i | i | i | i | i
CC(C)CN1C(=O)/C(=C/c2ccco2)NC1=S | i | i | i | i | i | 47
O=C(O)c1cccc(N/N=C/C2=C(Cl)c3cc(Cl)ccc3SC2)c1 | 46 | i | i | i | i | i
COc1cc(NC(=O)COC(=O)c2cc(S(=O)(=O)N3CCCCC3)ccc2Cl)c(C)cc1[N+](=O)[O-] | i | i | i | i | i | i
CCc1cc(=O)oc2cc3occ(-c4ccc(OC)c(F)c4)c3cc12 | i | i | i | i | i | i
CCCCC(C(=O)OCC)C(N)Cc1ccc(F)cc1 (configuration not stated) | i | i | 58 | 83 | 76 | i
OCC1(CCOc2ccccc2)CCN(Cc2cn[nH]c2-c2ccc(F)cc2)CC1 | i | i | i | i | i | i
SMILES | Arbovirus anti | Bim-Bcl-W | Bcl-2 Bim block | Bim-Bcl-XL | Bcl-B Bim block | Bfl-1 Bim block
N#Cc1c(-c2ccccc2)nc(SCC(=O)Nc2ccccc2)[nH]c1=O | i | i | i | i | i | i
COc1ccc(CCNc2nc(=S)[nH]c3cc(OC)c(OC)cc23)cc1OC | i | i | i | 48 | i | i
COc1cc2[nH]c(=S)nc(NCCc3ccc(S(N)(=O)=O)cc3)c2cc1OC | i | i | i | 55 | i | i
O=C(NCCN1CCOCC1)c1cnn2c(-c3ccccc3)cc(-c3ccccc3)nc12 | i | i | i | i | i | i
CN(Cc1ccccc1NC(=O)c1ccc(S(=O)(=O)N(C)C)cc1)C1CCCCC1 | 47 | i | i | i | i | i
CCOC(=O)NC(O)C(=O)c1ccc(F)cc1 (configuration not stated) | i | i | i | i | i | i
